NR5A2 inv ag – suppresses constitutive activity of human LRH-1; HEK293T StAR-luciferase reporter, LRH-1 transfected, 24 h; inhibition, % at 3.6 µM; O00482; 360,000 tested, 0.13% active; AID 602396;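 active = inhibition above the mean inhibition of all tested compounds plus 3 SD, cut at about 73% in these data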;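 note: 0% = DMSO wells and 100% = reporter-only cells lacking LRH-1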
Target sequence (O00482 whole entry, looked up): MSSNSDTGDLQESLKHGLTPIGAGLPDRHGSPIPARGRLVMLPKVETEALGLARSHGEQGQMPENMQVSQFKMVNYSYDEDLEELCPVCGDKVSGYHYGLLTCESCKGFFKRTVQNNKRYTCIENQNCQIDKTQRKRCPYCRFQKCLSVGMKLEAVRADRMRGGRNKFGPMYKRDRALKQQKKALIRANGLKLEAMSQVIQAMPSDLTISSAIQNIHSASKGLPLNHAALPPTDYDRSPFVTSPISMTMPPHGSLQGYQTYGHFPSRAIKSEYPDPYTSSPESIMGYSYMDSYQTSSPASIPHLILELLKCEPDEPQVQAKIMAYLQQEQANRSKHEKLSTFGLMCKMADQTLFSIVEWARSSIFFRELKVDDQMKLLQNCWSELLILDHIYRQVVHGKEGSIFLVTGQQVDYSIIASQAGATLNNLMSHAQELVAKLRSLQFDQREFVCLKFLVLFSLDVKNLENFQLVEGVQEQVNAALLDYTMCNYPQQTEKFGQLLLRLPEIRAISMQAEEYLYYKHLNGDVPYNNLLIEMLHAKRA
NCOA2 inhibitor – inhibits human steroid receptor coactivator 2; Q15596; HEK293 GAL4-SRC2 luciferase reporter, luminescence; inhibition, % at 9 µM; 370,000 tested, 0.17% active; AID 651957;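 active = inhibition above the mean inhibition of all tested compounds plus 3 SD, set per campaign, cut at about 52% in these data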;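 note: 0% = DMSO treated cells and 100% = cells given Gossypol at 36 µM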
NCOA3 inh – inhibits human SRC3 coactivator; Q9Y6Q9; HEK293 GAL4-SRC3 luciferase reporter, luminescence; inhibition, % at 3.6 µM; 360,000 tested, 0.17% active; AID 588352;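 active = inhibition above a per-campaign cutoff, the mean of all compounds plus 3 SD, cut at about 60% in these data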;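 note: 0% = DMSO-treated cells and 100% = gossypol-treated cells at 36 µM; higher means less SRC3-driven luciferase light from the GAL4 reporter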
COUP-TFII inh – blocks human COUP-TFII nuclear receptor; P24468; HEK293T NGFI-A luciferase reporter, luminescence; inhibition, % at 8.6 µM; 370,000 tested, 0.7% active; AID 686940;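 active = inhibition above a per-plate cutoff, mean inhibition of test wells between control levels plus 3 SD, cut at about 38% in these data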;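 note: cells cotransfected with COUP-TFII expression vector driving the NGFI-A reporter; 0% = median of COUP-TF2 test wells and 100% = reporter-only cells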
Gli-Sufu block – blocks Gli-Sufu signaling in a luciferase reporter; inhibition, % at 5 µM; 340,000 tested, 0.74% active; AID 588413; Sufu-KO-LIGHT fibroblasts, Gli luciferase reporter luminescence;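 active = inhibition above about 55%, limit read from the data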;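 note: 0% = DMSO-treated cells and 100% = wells with medium but no cells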
NCOA1 inh – inhibits human SRC1 coactivator; Q15788; HEK293 GAL4-SRC1 luciferase reporter, luminescence; inhibition, % at 3.6 µM; 360,000 tested, 0.12% active;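 active = inhibition above the campaign mean plus 3 SD, with each screening campaign given its own cutoff, cut at about 60% in these data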;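 note: 0% = DMSO treated cells and 100% = gossypol at 36 µM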
Gli-Sufu confirm – Gli-SUFU antagonism confirmation, single concentration. shares compounds with Gli-Sufu block. Sufu-KO-LIGHT cells, Gli luciferase reporter, luminescence. inhibition, % at 5 µM. 2,500 tested, 40% active. AID 602428;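 active = mean inhibition at 5 µM reaching about 45%, limit read from the data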;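 note: plate controls were DMSO-treated cells for no effect and wells lacking cells for full effect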
Gli cytotox – cytotoxicity counter-screen for Gli-SUFU antagonists. shares compounds with Gli-Sufu block. Sufu-KO-LIGHT cells cytotoxicity, ATP luminescence. cytotoxicity, % at 5 µM. 2,500 tested, 32% active;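 active = mean cytotoxicity at 5 µM above about 25%, limit read from the data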;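 note: cells exposed to compound overnight for roughly 16 to 18 hours; plate controls were DMSO wells with cells for no effect and medium without cells for full effect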
Wnt3a counter – Wnt3a reporter inhibition counter-screen; shares compounds with Gli-Sufu block; Wnt-LIGHT cells, Wnt3a-driven luciferase reporter, luminescence; inhibition, % at 6.25 µM; 2,500 tested, 20% active;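 active = mean inhibition above about 25%, limit read from the data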
Active calls of the source: *; ! = repeats disagree. Shown are actives, neighbours in structure and some others; about 1.2% of the full set was active somewhere.

For CCCCN1C(=O)/C(=C/C=C2\Oc3ccccc3N2CC)SC1=S the results were NR5A2 inv ag 1, NCOA2 inhibitor 4, NCOA3 inh -1, COUP-TFII inh -7, Gli-Sufu block 6 and NCOA1 inh 11.
`CCOCCCNC(=O)c1cc2sc(Cl)cc2n1CC` gave NR5A2 inv ag -15, NCOA2 inhibitor -16, NCOA3 inh -2, COUP-TFII inh -25, Gli-Sufu block 59*, NCOA1 inh -2, Gli-Sufu confirm 20, Gli cytotox 12 and Wnt3a counter -48.
For COc1ccc(S(=O)(=O)N2CCOCC2)cc1C(=O)N1CCCC1 the results were NR5A2 inv ag -22, NCOA2 inhibitor -7, NCOA3 inh 21, COUP-TFII inh 7, Gli-Sufu block 61*, NCOA1 inh -3, Gli-Sufu confirm 20, Gli cytotox 10 and Wnt3a counter -3.
Screening CCN(C(=O)[C@@H](C1CC1)[C@@H](O)c1ccc(C(C)=O)cc1)c1ccccc1 returned NCOA2 inhibitor 18 and COUP-TFII inh 7.
O=C(OCC(=O)N1CCCC1)c1cc(=O)c2ccccc2o1 was read as NR5A2 inv ag 17, NCOA2 inhibitor 1, NCOA3 inh 12, COUP-TFII inh -19, Gli-Sufu block 54, NCOA1 inh 19, Gli-Sufu confirm 15, Gli cytotox 7 and Wnt3a counter -1.
Screening Cc1cc(/C=c2/sc3nc4ccccc4n3c2=O)c(C)n1-c1ccccn1 returned NR5A2 inv ag 79*, NCOA2 inhibitor 79*, NCOA3 inh 90*, COUP-TFII inh 101*, Gli-Sufu block 86*, NCOA1 inh 88*, Gli-Sufu confirm 94*, Gli cytotox 29* and Wnt3a counter 104*.
For O=S(=O)(NCCc1ccccc1)c1ccc(-n2cnnn2)cc1 the results were NR5A2 inv ag 7, NCOA2 inhibitor 19, NCOA3 inh 0, COUP-TFII inh -3, Gli-Sufu block 54, NCOA1 inh -29, Gli-Sufu confirm 17, Gli cytotox 1 and Wnt3a counter -4.
COc1ccc(-n2c(-c3ccc(Br)cc3)c[n+]3c2SC(C)C3)cc1 (stereo not drawn) was read as NR5A2 inv ag 22, NCOA2 inhibitor 2, NCOA3 inh 34, COUP-TFII inh 13, Gli-Sufu block 76*, NCOA1 inh 10, Gli-Sufu confirm 85*, Gli cytotox 42* and Wnt3a counter -21.
For C=CCCC1CN(Cc2ccc(OC)cc2)S(=O)(=O)c2c(cccc2N(C)S(=O)(=O)c2ccc(C)cc2)O1 (stereo not drawn) the results were NCOA2 inhibitor 6 and COUP-TFII inh 8.
`O=C(Cc1ccc(N2CCNC2=O)cc1)N1CCCC(Nc2ccc(F)c(F)c2)C1` (stereo not drawn) gave NR5A2 inv ag 25, NCOA2 inhibitor 21, NCOA3 inh 12, COUP-TFII inh 5, Gli-Sufu block -3 and NCOA1 inh 17.
`Cc1ccccc1C(=O)N1CCC[C@@H]1C(=O)N1CCC[C@H]1C(=O)NCc1ccccc1` gave NCOA2 inhibitor -6 and COUP-TFII inh -1.
Screening Cc1cc(C=C2C(=O)c3ccccc3C2=O)c(C)n1-c1ccc(C(=O)O)cc1 returned NR5A2 inv ag 12, NCOA2 inhibitor -14, NCOA3 inh -6, COUP-TFII inh 7, Gli-Sufu block 7 and NCOA1 inh 3.
Screening COC(=O)[C@]12C[C@H](CC(=O)NCCC(C)C)C(=O)N(Cc3ccc(Cl)cc3Cl)C1=C[C@H](COCc1ccccc1)O[C@@H]2C returned NCOA2 inhibitor 5 and COUP-TFII inh 0.
`CC(=O)Nc1cccc(C(=O)Nc2cccc3ncccc23)c1` gave NR5A2 inv ag 0, NCOA2 inhibitor -22, NCOA3 inh -12, COUP-TFII inh 9, Gli-Sufu block 86*, NCOA1 inh -32, Gli-Sufu confirm 18, Gli cytotox 5 and Wnt3a counter 23.
For COc1ccc(Cn2c(C)nc3ccc([N+](=O)[O-])cc3c2=O)cc1 the results were NR5A2 inv ag 10, NCOA2 inhibitor 4, NCOA3 inh -2, COUP-TFII inh 3, Gli-Sufu block 61*, NCOA1 inh 1, Gli-Sufu confirm 32, Gli cytotox 24 and Wnt3a counter -11.
Screening O=C(O)c1cc(-c2ccco2)nc2ccccc12 returned NR5A2 inv ag 17, NCOA2 inhibitor -22, NCOA3 inh 4, COUP-TFII inh -16, Gli-Sufu block -5 and NCOA1 inh 1.
CCN(c1ccccc1)S(=O)(=O)c1ccc(N2CCN(c3ccc(O)cc3)CC2)nc1 was read as NR5A2 inv ag -25, NCOA2 inhibitor 3, NCOA3 inh 4, COUP-TFII inh 25, Gli-Sufu block 55*, NCOA1 inh 7, Gli-Sufu confirm 29, Gli cytotox 4 and Wnt3a counter -24.
`CS(=O)(=O)N(CC(=O)Nc1ccccc1Sc1ccccc1)c1ccc(F)cc1` gave NR5A2 inv ag 3, NCOA2 inhibitor 2, NCOA3 inh -15, COUP-TFII inh -1, Gli-Sufu block 65*, NCOA1 inh -5, Gli-Sufu confirm 28, Gli cytotox 6 and Wnt3a counter -5.
For O=C(Cn1nnc(-c2ccccc2)n1)N/N=C/c1cccc([N+](=O)[O-])c1 the results were NR5A2 inv ag -1, NCOA2 inhibitor 5, NCOA3 inh -8, COUP-TFII inh 1, Gli-Sufu block 50, NCOA1 inh -5, Gli-Sufu confirm 21, Gli cytotox 0 and Wnt3a counter -4.
CCC(/C=C1\Sc2ccc(OC)cc2N1CCO)=C\c1sc2ccc(OC)cc2[n+]1CCO was read as NR5A2 inv ag 10, NCOA2 inhibitor 5, NCOA3 inh 15, COUP-TFII inh 4, Gli-Sufu block 49 and NCOA1 inh -10.
O=S(=O)(Nc1nc2ccccc2nc1Nc1ccc2c(c1)OCO2)c1ccc(F)cc1 was read as NR5A2 inv ag -5, NCOA2 inhibitor -25, NCOA3 inh 15, COUP-TFII inh 14, Gli-Sufu block 58*, NCOA1 inh 0, Gli-Sufu confirm 58*, Gli cytotox 16 and Wnt3a counter 51*.
CCn1c(=NC(=O)CS(=O)(=O)c2ccc(C)cc2)sc2cccc(OC)c21 was read as NR5A2 inv ag -2, NCOA2 inhibitor 33, NCOA3 inh 6, COUP-TFII inh 0, Gli-Sufu block 68*, NCOA1 inh -15, Gli-Sufu confirm 61*, Gli cytotox 23 and Wnt3a counter 37*.
CCN(CC)c1ccc2cc(-c3nc4ccccc4[nH]3)c(=O)oc2c1 was read as NR5A2 inv ag -42, NCOA3 inh -31, Gli-Sufu block -58 and NCOA1 inh -35.

Assay outcomes deposited in PubChem BioAssay by several laboratories.
